# From the supplement of paper PMC8728848
# Only a selection was taken, and the strongest signals are over-represented in it overall.
# B1: PX14375C-bth-509-28-509 (Bacteroides thetaiotaomicron) (protein)
# chain: RSPQGQFTEDDNPNALVNGKIYNVYTMMRSFDITAGTPAIAIHYLRSEDSEKGSIPSDGSDVAEMYDDFLYTPTNGLLGSYWGKNYAIIYQCNDILDAIAEKETAGQTETEDIINKGEASFFRAYCYFNLVRAFGEVPLVTYKINDASEANIPKTTADKIYEQIDTDLKTAEESLPETWSTEYTGRLTWGAARSLHARTYMMRSDWDNMYKASTDVINKGLYNLKTPYNEIFTDDGENSGGSIFELQCTATAALPQSDVIGSQFCEVQGVRGAGQWDLGWGWHMATQLMADAYETGDPRKNATLLYFRKTDDEPITPENTNEPYGESPISPAMGAYFNKKAYTDPALRKEYTNKGFWVNIRLIRYSDVVLMAAEAANEKNIPGEAVDYLEMVRARARGTNTNILPKITTNDQGELREAIRHERRVELGLEPDRFYDLVRWGIASEVLHAAGKVNYQDKNALLPLPQSEIDKSKGVLVQNPDY
# Tests used:
# Experiment in all cases: glycan array binding signal (z-score within array); higher = stronger binding
# Conditions in all cases: glycan notation: IUPAC condensed, linker removed
# [1] = molecular target: Gal(b1-4)GlcNAc(b1-3)Gal(b1-4)GlcNAc(b1-3)Gal(b1-4)GlcNAc(b1-2)Man(a1-3)[Gal(b1-4)GlcNAc(b1-3)Gal(b1-4)GlcNAc(b1-3)Gal(b1-4)GlcNAc(b1-2)Man(a1-6)]Man(b1-4)GlcNAc(b1-4)GlcNAc
# Procedure, shortened: (§1)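 Glycan array binding is given as a within-array Z-score, which can be read as non-binding when negative. The arrays, 3228 of them, came from the Consortium for Functional Glycomics database and were retained only where the protein sequence was available. Z-scores were averaged across arrays of the same protein sequence at different concentrations or buffers and across linkers.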
# [2] = molecular target: Gal(b1-4)GlcNAc(b1-3)Gal(b1-4)GlcNAc(b1-3)Gal(b1-4)GlcNAc(b1-3)Gal(b1-4)GlcNAc(b1-2)Man(a1-3)[Gal(b1-4)GlcNAc(b1-3)Gal(b1-4)GlcNAc(b1-3)Gal(b1-4)GlcNAc(b1-3)Gal(b1-4)GlcNAc(b1-2)Man(a1-6)]Man(b1-4)GlcNAc(b1-4)GlcNAc
# Procedure, shortened: as §1
# [3] = molecular target: Gal(b1-4)GlcNAc(b1-3)Gal(b1-4)GlcNAc(b1-3)Gal(b1-4)GlcNAc(b1-3)Gal(b1-4)GlcNAc(b1-3)Gal(b1-4)GlcNAc(b1-2)Man(a1-3)[Gal(b1-4)GlcNAc(b1-3)Gal(b1-4)GlcNAc(b1-3)Gal(b1-4)GlcNAc(b1-3)Gal(b1-4)GlcNAc(b1-3)Gal(b1-4)GlcNAc(b1-2)Man(a1-6)]Man(b1-4)GlcNAc(b1-4)GlcNAc
# Procedure, shortened: as §1
# Gal6P(b1-4)GlcNAc = molecular target: Gal6P(b1-4)GlcNAc
# Procedure, shortened: as §1
# [4] = molecular target: GalNAc(b1-3)Gal(a1-4)Gal(b1-4)GlcNAc(b1-3)Gal(b1-4)Glc
# Procedure, shortened: as §1
# [5] = molecular target: GalNAc(b1-3)Gal(a1-6)Gal(b1-4)Glc
# Procedure, shortened: as §1
# GalNAc(b1-3)GalNAc = molecular target: GalNAc(b1-3)GalNAc
# Procedure, shortened: as §1
# [6] = molecular target: GalNAc3S(b1-4)[Fuc(a1-3)]GlcNAc
# Procedure, shortened: as §1
# Glc(b1-6)Glc = molecular target: Glc(b1-6)Glc
# Procedure, shortened: as §1
# [7] = molecular target: GlcNAc(a1-4)Gal(b1-3)GlcNAc
# Procedure, shortened: as §1
# [8] = molecular target: GlcNAc(a1-4)Gal(b1-4)GlcNAc(b1-3)Gal(b1-4)[Fuc(a1-3)]GlcNAc(b1-3)Gal(b1-4)[Fuc(a1-3)]GlcNAc
# Procedure, shortened: as §1
# [9] = molecular target: GlcNAc(b1-3)Gal(b1-4)GlcNAc(b1-3)Gal(b1-4)GlcNAc(b1-2)Man(a1-3)[GlcNAc(b1-3)Gal(b1-4)GlcNAc(b1-3)Gal(b1-4)GlcNAc(b1-2)Man(a1-6)]Man(b1-4)GlcNAc(b1-4)GlcNAc
# Procedure, shortened: as §1
# [10] = molecular target: GlcNAc(b1-3)Gal(b1-4)GlcNAc(b1-3)Gal(b1-4)GlcNAc(b1-3)Gal(b1-4)GlcNAc(b1-2)[GlcNAc(b1-3)Gal(b1-4)GlcNAc(b1-3)Gal(b1-4)GlcNAc(b1-3)Gal(b1-4)GlcNAc(b1-6)]Man(a1-6)[GlcNAc(b1-3)Gal(b1-4)GlcNAc(b1-3)Gal(b1-4)GlcNAc(b1-3)Gal(b1-4)GlcNAc(b1-2)Man(a1-3)]Man(b1-4)GlcNAc(b1-4)[Fuc(a1-6)]GlcNAc
# Procedure, shortened: as §1
# [11] = molecular target: GlcNAc(b1-3)Gal(b1-4)GlcNAc(b1-6)[Gal(b1-3)]GalNAc
# Procedure, shortened: as §1
# [12] = molecular target: GlcNAc(b1-4)GlcNAc(b1-4)GlcNAc(b1-4)GlcNAc(b1-4)GlcNAc
# Procedure, shortened: as §1
# Kdn(a2-3)Gal(b1-3)GlcNAc = molecular target: Kdn(a2-3)Gal(b1-3)GlcNAc
# Procedure, shortened: as §1
# [13] = molecular target: Man(a1-2)Man(a1-2)Man(a1-3)Man
# Procedure, shortened: as §1
# [14] = molecular target: Man(a1-2)Man(a1-3)[Man(a1-6)]Man(a1-6)[Man(a1-2)Man(a1-3)]Man(b1-4)GlcNAc(b1-4)GlcNAc
# Procedure, shortened: as §1
# [15] = molecular target: Man(a1-2)Man(a1-6)[Man(a1-3)]Man(a1-6)[Man(a1-2)Man(a1-2)Man(a1-3)]Man(b1-4)GlcNAc(b1-4)GlcNAc
# Procedure, shortened: as §1
# [16] = molecular target: Neu5Ac(a2-3)Gal(b1-3)GlcNAc(b1-2)Man
# Procedure, shortened: as §1
# [17] = molecular target: Neu5Ac(a2-3)Gal(b1-3)GlcNAc(b1-6)GalNAc
# Procedure, shortened: as §1
# [18] = molecular target: Neu5Ac(a2-3)Gal(b1-4)GlcNAc(b1-3)Gal(b1-4)GlcNAc(b1-3)Gal(b1-4)GlcNAc(b1-2)Man(a1-3)[Neu5Ac(a2-3)Gal(b1-4)GlcNAc(b1-3)Gal(b1-4)GlcNAc(b1-3)Gal(b1-4)GlcNAc(b1-2)Man(a1-6)]GalNAc
# Procedure, shortened: as §1
# [19] = molecular target: Neu5Ac(a2-3)Gal(b1-4)GlcNAc6S
# Procedure, shortened: as §1
# [20] = molecular target: Neu5Ac(a2-3)Gal(b1-4)[Fuc(a1-3)]GlcNAc(b1-3)GalNAc
# Procedure, shortened: as §1
# Neu5Ac(a2-8)Neu5Ac = molecular target: Neu5Ac(a2-8)Neu5Ac
# Procedure, shortened: as §1
# [21] = molecular target: Neu5Ac(a2-8)Neu5Gc(a2-3)Gal(b1-4)GlcNAc
# Procedure, shortened: as §1
# Neu5Gc(a2-6)GalNAc = molecular target: Neu5Gc(a2-6)GalNAc
# Procedure, shortened: as §1
binder,measurement,setting,value
B1,glycan array binding signal (z-score),[1],0.774
same,glycan array binding signal (z-score),[2],0.053
same,glycan array binding signal (z-score),[3],3.46
same,glycan array binding signal (z-score),Gal6P(b1-4)GlcNAc,-0.343
same,glycan array binding signal (z-score),[4],0.244
same,glycan array binding signal (z-score),[5],-0.426
same,glycan array binding signal (z-score),GalNAc(b1-3)GalNAc,1.2
same,glycan array binding signal (z-score),[6],-0.31
same,glycan array binding signal (z-score),Glc(b1-6)Glc,-0.146
same,glycan array binding signal (z-score),[7],-0.442
same,glycan array binding signal (z-score),[8],-0.057
same,glycan array binding signal (z-score),[9],3.19
same,glycan array binding signal (z-score),[10],-0.11
same,glycan array binding signal (z-score),[11],-0.076
same,glycan array binding signal (z-score),[12],0.127
same,glycan array binding signal (z-score),Kdn(a2-3)Gal(b1-3)GlcNAc,0.209
same,glycan array binding signal (z-score),[13],-0.321
same,glycan array binding signal (z-score),[14],-0.274
same,glycan array binding signal (z-score),[15],-0.383
same,glycan array binding signal (z-score),[16],-0.329
same,glycan array binding signal (z-score),[17],3.9
same,glycan array binding signal (z-score),[18],5.44
same,glycan array binding signal (z-score),[19],-0.321
same,glycan array binding signal (z-score),[20],-0.014
same,glycan array binding signal (z-score),Neu5Ac(a2-8)Neu5Ac,4.99
same,glycan array binding signal (z-score),[21],5.56
same,glycan array binding signal (z-score),Neu5Gc(a2-6)GalNAc,-0.21
